This is an account of results in PubChem BioAssay (NCATS).

Records with an inconclusive call do not appear. Activity calls are given as the source filed them. Calls come from the whole dose curve; as a rule, active = well fitted inhibition curve with a large enough effect; inconclusive = small, poorly fitted or top-dose-only effect; inactive = no such curve, though single readings can be large or run the other way.
% is set by controls: 0 for no effect and ±100 for the full control effect.

The target of the assay is Papain (Carica papaya) (UniProt P00784). The experiment in a line: Primary qHTS assay for inhibitors of the protease papain (AID 1645873).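 Note: papain turnover of Z-FR-AMC read as the AMC fluorescence gain over 10 min.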 Particulars: papain Z-FR-AMC cleavage, AMC fluorescence; series mostly up to 49.8 µM; activity change, negative = inhibition: at the top concentration.
Sequence of Papain (Carica papaya) (P00784 whole entry, looked up): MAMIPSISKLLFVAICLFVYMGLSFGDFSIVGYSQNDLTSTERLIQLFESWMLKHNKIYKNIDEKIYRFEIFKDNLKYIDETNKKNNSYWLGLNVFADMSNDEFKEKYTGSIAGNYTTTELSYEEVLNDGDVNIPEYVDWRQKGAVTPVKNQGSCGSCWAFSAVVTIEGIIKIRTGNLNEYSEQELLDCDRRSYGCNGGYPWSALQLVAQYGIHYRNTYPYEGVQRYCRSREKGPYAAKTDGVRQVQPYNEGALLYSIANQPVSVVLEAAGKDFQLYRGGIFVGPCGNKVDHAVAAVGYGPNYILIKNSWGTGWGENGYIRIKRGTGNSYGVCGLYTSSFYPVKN
`CN1C2CCC1CC(OC(=O)C(O)c1ccccc1)C2` (stereo unspecified): the “activity change, negative = inhibition” value is 6.03% (inactive).

Take `CC1CN(S(=O)(=O)c2cccc3cnccc23)CCN1` (stereo unspecified): the “activity change, negative = inhibition” value was 12.5% (inactive).

Consider `O=[N+]([O-])c1ccc(CSc2ncnc3c2ncn3[C@@H]2O[C@H](CO)[C@@H](O)[C@H]2O)cc1`, for which the “activity change, negative = inhibition” value was 3.15% (inactive).

As for `Nc1nc(SCc2ccc([N+](=O)[O-])cc2)c2ncn([C@@H]3O[C@H](CO)[C@@H](O)[C@H]3O)c2n1`, the “activity change, negative = inhibition” value is -6.39% (inactive).

As to `O=C(O)CC1CCCc2ccccc2C1O` (stereo unspecified), the “activity change, negative = inhibition” value is 2.25% (inactive).

Turning to `NC(=O)C(=O)O`, the “activity change, negative = inhibition” value is 1.17% (inactive).

In the case of `CN1CCc2cc(NC(=O)Nc3cccnc3)ccc21`, the “activity change, negative = inhibition” value is -0.81% (inactive).

With `O=P(O)(O)C(Cl)(Cl)P(=O)(O)O`, the “activity change, negative = inhibition” value is 33.4% (inactive).

With `O=S(=O)(c1cccc2c(I)cccc12)N1CCCNCC1`, the “activity change, negative = inhibition” value was 7.65% (inactive).

Take `Nc1nc(Cl)nc2c1ncn2[C@@H]1O[C@H](COP(=O)(O)OP(=O)(O)OP(=O)(O)O)[C@@H](O)[C@H]1O`: the “activity change, negative = inhibition” value is -4.23% (inactive).

As to `O=C(c1ccc(OCCCc2cnc[nH]2)cc1)C1CC1`, the “activity change, negative = inhibition” value is 2.07% (inactive).

As for `Nc1nc(Cl)nc2c1ncn2[C@@H]1O[C@H](CO)[C@@H](O)[C@H]1O`, the “activity change, negative = inhibition” value was -0.27% (inactive).

Turning to `CCN(CC)c1ncnc2c1ncn2[C@@H]1O[C@H](COP(=O)(O)OP(=O)(O)C(Br)(Br)P(=O)(O)O)[C@@H](O)[C@H]1O`, the “activity change, negative = inhibition” value is 13.2% (inactive).

`N[C@H](CCCP(=O)(O)O)C(=O)O`: the “activity change, negative = inhibition” value was -6.39% (inactive).

Consider `COc1ccc(-c2cc(=O)c3c(O)c(OC)c(OC)cc3o2)cc1O`, for which the “activity change, negative = inhibition” value is 50.9% (inactive).

On to `OC[C@H]1O[C@@H](n2cnc3c(NC4CCCC4)ncnc32)[C@H](O)[C@@H]1O`, for which the “activity change, negative = inhibition” value was 14.1% (inactive).

Regarding `O=Nc1ccc2oc(=O)ccc2c1`, the “activity change, negative = inhibition” value was -0.45% (inactive).

`CSc1ccccc1N1CCN(CCCCCC(=O)NC2CCCc3ccccc32)CC1` (stereo unspecified): the “activity change, negative = inhibition” value is 0.81% (inactive).

`CC(C)(C=O)Cc1cc(C(C)(C)C)c(O)c(C(C)(C)C)c1`: the “activity change, negative = inhibition” value was 5.67% (inactive).

On to `O=C(CCCCCN1CCN(c2ccccc2-c2ccccc2)CC1)NC1CCCc2ccccc21` (stereo unspecified), for which the “activity change, negative = inhibition” value was 12.3% (inactive).

For `CN(C)c1ccc(/C=C2\C(=O)Nc3ccccc32)cc1`, the “activity change, negative = inhibition” value is 5.31% (inactive).

As to `COC1=C(OC)C(=O)c2ccccc2C1=O`, the “activity change, negative = inhibition” value is 19.7% (inactive).

For `CCCCCCCCCCCCCCCC(=O)OC(CC(=O)O)C[N+](C)(C)C` (stereo unspecified), the “activity change, negative = inhibition” value is 16.5% (inactive).

Consider `CC[C@@H](C)[C@H]1O[C@]2(CC[C@H]1C)C[C@@H]1C[C@@H](CC=C(C)[C@@H](O[C@H]3C[C@H](OC)[C@@H](O[C@H]4C[C@H](OC)[C@@H](O)[C@H](C)O4)[C@H](C)O3)[C@@H](C)C=CC=C3CO[C@@H]4[C@H](O)C(C)=C[C@@H](C(=O)O1)[C@]34O)O2`, for which the “activity change, negative = inhibition” value was 2.97% (inactive).

For the molecule `CCCCCCCCc1ccc(-c2ccc(C(=O)O)cc2)cc1`, the “activity change, negative = inhibition” value is -0.27% (inactive).

For `CC(C)NCC(O)COc1cccc2ccccc12` (stereo unspecified), the “activity change, negative = inhibition” value is 2.79% (inactive).

Regarding `COCCOc1cc2ncnc(Cl)c2cc1OCCOC`, the “activity change, negative = inhibition” value was -3.15% (inactive).

For the molecule `Cc1cc(NC(=O)Nc2ccc3c(ccn3C)c2)sn1`, the “activity change, negative = inhibition” value was -3.87% (inactive).

In the case of `NC[C@H]1O[C@@H](n2cnc3c(N)ncnc32)[C@H](O)[C@@H]1O`, the “activity change, negative = inhibition” value was 1.53% (inactive).

In the case of `COc1ccc(Br)cc1S(=O)(=O)NC(=O)/C=C/c1ccccc1Cc1ccc2ccccc2c1`, the “activity change, negative = inhibition” value is -3.87% (inactive).

`OC[C@H]1O[C@@H](n2cnc3c(NC4CCCCC4)ncnc32)[C@H](O)[C@@H]1O`: the “activity change, negative = inhibition” value was 15% (inactive).

Turning to `CC(C)CC(NP(=O)(O)O[C@@H]1O[C@@H](C)[C@H](O)[C@@H](O)[C@H]1O)C(=O)NC(Cc1c[nH]c2ccccc12)C(=O)O` (stereo partly specified), the “activity change, negative = inhibition” value was 18.3% (inactive).

`COc1cccc(OC)c1OCCNCC1COc2ccccc2O1` (stereo unspecified): the “activity change, negative = inhibition” value was -9.45% (inactive).

Consider `Cn1c(=O)c(-c2c(Cl)cccc2Cl)cc2cnc(Nc3ccc(N4CCOCC4)cc3)nc21`, for which the “activity change, negative = inhibition” value was -9.27% (inactive).

As for `CN(C)CCC(c1ccc(Cl)cc1)c1ccccn1` (stereo unspecified), the “activity change, negative = inhibition” value was 7.47% (inactive).

For the molecule `Clc1ccc(N2CCN(Cc3c[nH]c4ncccc34)CC2)cc1`, the “activity change, negative = inhibition” value was 13.4% (inactive).
